Measurements published in PubChem BioAssay (Tox21).
Records with an inconclusive call do not appear. Calls of active or inactive are those of the source. Unless noted, calls come from the whole dose curve; as a rule, active = well fitted curve in the direction sought with a large enough effect in the repeat runs; inconclusive = weak or mixed curves; inactive = no such curve, though single readings can be large; an effect the other way counts as inactive or inconclusive.

What was measured:
[1] = qHTS assay to identify small molecule HDAC inhibitors - cell viability counter screen (AID 1259365); note: series mostly up to about 92 µM; nearly all actives have a fitted effect of over 50% in size
Method in brief: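 After overnight seeding at 1,500 cells per well, wild-type HCT-116 cultures took up compounds in DMSO for 2hr at 37 C. Viable cell content came from luminescence with CellTiter-Glo.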

[2] = qHTS assay to identify small molecule agonists of the sonic hedgehog signaling (Shh) pathway - cell viability counter screen (AID 1259366); note: nearly all actives have a fitted effect of over 50% in size
Method in brief: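 Same-well cytotoxicity read. Gli1-Luc reporter 3T3 cells; compounds 24hr, 37C/5% CO2; CellTiter-Fluor fluorescence.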

[3] = qHTS assay to identify small molecule antagonists of the sonic hedgehog signaling (Shh) pathway - cell viability counter screen (AID 1259367); note: nearly all actives have a fitted effect of over 55% in size
Method in brief: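 Conditioned medium drove Shh signaling in 3T3 Gli1-Luc cells exposed to compounds at 37C and 5% CO2. Viability was determined from CellTiter-Fluor fluorescence, with reagent incubated 1 hr after 23 hr of treatment.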

[4] = qHTS assay to identify small molecule agonists of the sonic hedgehog signaling (Shh) pathway (AID 1259368; calls by dose curve;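 note: NIH/3T3-derived 3T3Gli1-Luc cells carrying a stable Gli1-driven firefly luciferase reporter; series mostly up to about 92 µM; nearly all actives have a fitted effect of over 15% in size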)
Method in brief: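 Hedgehog pathway agonism scored by increased firefly luciferase luminescence in 3T3Gli1-Luc cells treated 24 hr at 37 C; detection used a 30 min room-temperature reagent incubation.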

[5] = qHTS assay to identify small molecule antagonists of the sonic hedgehog signaling (Shh) pathway (AID 1259369; calls by dose curve; note: nearly all actives have a fitted effect of over 45% in size)
Method in brief: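 NIH/3T3 stable Gli1-Luc clone, 2,000 cells/well, 4hr settle; cpd + conditioned medium 24hr; Luc reagent 30min RT; luminescence.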

[6] = target: Estrogen receptor beta (Homo sapiens) (UniProt Q92731); assay: qHTS assay to identify small molecule agonists of the estrogen receptor beta (ER-beta) signaling pathway (AID 1259377; active = well fitted activation curve with a large enough effect in the signal ratio in the repeat runs, not every such curve was filed as active; the % refers to the signal ratio)
Chain of Estrogen receptor beta (Homo sapiens) (Q92731 whole entry, looked up): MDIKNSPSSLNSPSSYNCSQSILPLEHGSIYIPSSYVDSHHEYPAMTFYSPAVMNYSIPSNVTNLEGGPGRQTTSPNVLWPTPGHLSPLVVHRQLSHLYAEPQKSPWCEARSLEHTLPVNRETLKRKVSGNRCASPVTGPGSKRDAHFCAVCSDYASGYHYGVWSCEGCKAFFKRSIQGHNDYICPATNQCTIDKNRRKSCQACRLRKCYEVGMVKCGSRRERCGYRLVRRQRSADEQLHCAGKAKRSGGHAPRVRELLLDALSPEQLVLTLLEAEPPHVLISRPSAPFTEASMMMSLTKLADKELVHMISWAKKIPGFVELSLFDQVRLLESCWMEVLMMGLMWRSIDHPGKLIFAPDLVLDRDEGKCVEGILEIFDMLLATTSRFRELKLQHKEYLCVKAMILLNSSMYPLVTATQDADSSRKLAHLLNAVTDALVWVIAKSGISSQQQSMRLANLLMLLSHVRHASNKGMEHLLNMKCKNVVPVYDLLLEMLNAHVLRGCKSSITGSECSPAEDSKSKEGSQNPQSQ
Method in brief: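 Read-out: beta-lactamase FRET fluorescence. Cell line: ER-beta-UAS-bla HEK293T in 2% charcoal-stripped FBS. Exposure: 16 hr at 37C. Substrate step: 2 h at room temperature.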

[7] = target: Estrogen receptor beta (Homo sapiens) (UniProt Q92731); assay: qHTS assay to identify small molecule antagonists of the estrogen receptor beta (ER-beta) signaling pathway (AID 1259378; active = well fitted inhibition curve with a large enough effect in the signal ratio in the repeat runs, not every such curve was filed as active; the % refers to the signal ratio)
Method in brief: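 ER-beta-UAS-bla HEK293T (GripTite) cells in 2% charcoal-stripped FBS medium were preincubated 6 hr at 37C, dosed with compound, then stimulated with 1 nM E2 (final) for 16 hr; beta-lactamase reporter read by B/G FRET fluorescence after 2 hr substrate loading.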

[8] = qHTS assay to identify small molecule agonists of the androgen receptor (AR) signaling pathway in the presence of an antagonist - cell viability counter screen (AID 1259379);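 note: MDA-kb2 human breast cancer cells carrying an MMTV luciferase reporter; series mostly up to about 92 µM; nearly all actives have a fitted effect of over 25% in size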
Method in brief: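 MDA-kb2 viability measured by CellTiter-Fluor fluorescence in the same wells as the luciferase signal; nilutamide 3.0uM final; 15-point compound titration; 16 hr at 37C.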

[9] = qHTS assay to identify small molecule agonists of the estrogen receptor beta (ER-beta) signaling pathway - cell viability counter screen (AID 1259380); note: nearly all actives have a fitted effect of over 30% in size
Method in brief: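 Measured: luminescence from CellTiter-Glo after 30 min at room temperature, added to wells already read for the LiveBLAzer FRET reporter (2 hr substrate); ER-beta-UAS-bla HEK293T cells had 16 hr compound treatment at 37C, 5% CO2.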

[10] = target: Androgen receptor (Homo sapiens) (UniProt P10275); assay: qHTS assay to identify small molecule agonists of the androgen receptor (AR) signaling pathway in the presence of an antagonist (AID 1259381; calls by dose curve; note: nearly all actives have a fitted effect of over 15% in size)
Chain of Androgen receptor (Homo sapiens) (P10275 whole entry, looked up): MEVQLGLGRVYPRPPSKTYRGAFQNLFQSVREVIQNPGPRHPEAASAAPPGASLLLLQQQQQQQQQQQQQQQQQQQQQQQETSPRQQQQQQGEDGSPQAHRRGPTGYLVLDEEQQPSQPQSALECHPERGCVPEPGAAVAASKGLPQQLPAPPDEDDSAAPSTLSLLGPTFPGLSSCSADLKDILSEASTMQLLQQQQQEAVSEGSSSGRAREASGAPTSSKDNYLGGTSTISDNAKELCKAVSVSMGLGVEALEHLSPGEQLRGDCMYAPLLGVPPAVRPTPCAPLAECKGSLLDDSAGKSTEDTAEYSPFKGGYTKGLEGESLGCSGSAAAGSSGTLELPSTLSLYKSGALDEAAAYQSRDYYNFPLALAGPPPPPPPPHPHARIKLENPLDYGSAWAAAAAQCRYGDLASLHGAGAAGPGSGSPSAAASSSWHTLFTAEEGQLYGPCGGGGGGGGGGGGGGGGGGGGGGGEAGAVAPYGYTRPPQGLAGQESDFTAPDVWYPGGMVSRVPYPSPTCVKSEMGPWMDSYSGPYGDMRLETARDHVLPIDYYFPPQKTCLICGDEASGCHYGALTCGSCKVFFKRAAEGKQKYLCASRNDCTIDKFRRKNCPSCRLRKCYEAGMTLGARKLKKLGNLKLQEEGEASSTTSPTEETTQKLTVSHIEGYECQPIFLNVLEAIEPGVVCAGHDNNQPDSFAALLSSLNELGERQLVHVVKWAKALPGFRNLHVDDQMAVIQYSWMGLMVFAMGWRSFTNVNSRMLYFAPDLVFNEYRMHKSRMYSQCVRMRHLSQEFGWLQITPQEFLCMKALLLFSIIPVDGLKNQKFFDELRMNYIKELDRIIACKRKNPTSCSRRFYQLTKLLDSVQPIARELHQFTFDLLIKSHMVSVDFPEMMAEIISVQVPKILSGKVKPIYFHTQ
Method in brief: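 Luminescent ONE-Glo read, 30min at room temperature, follows 16hr compound exposure (15 concentrations) of MDA-kb2 cells at 37C, 0% CO2, with nilutamide added at 3.0uM final.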

[11] = qHTS assay to identify small molecule antagonists of the estrogen receptor beta (ER-beta) signaling pathway - cell viability counter screen (AID 1259382); note: series mostly up to about 92 µM; nearly all actives have a fitted effect of over 55% in size
Method in brief: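 Readout: luminescence, CellTiter-Glo, same wells as bla assay. System: ER-beta-UAS-bla GripTite HEK293T, 2% charcoal-stripped FBS. Exposure: compounds plus 1nM 17-beta-estradiol, 16 hr, 37C.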

[12] = target: Estrogen receptor (Homo sapiens) (UniProt P03372); assay: qHTS assay to identify small molecule agonists of the estrogen receptor alpha (ER-alpha) signaling pathway in the presence of an antagonist (AID 1259383; calls by dose curve; note: top concentration of the series differs between compounds; nearly all actives have a fitted effect of over 15% in size)
Chain of Estrogen receptor (Homo sapiens) (P03372 whole entry, looked up): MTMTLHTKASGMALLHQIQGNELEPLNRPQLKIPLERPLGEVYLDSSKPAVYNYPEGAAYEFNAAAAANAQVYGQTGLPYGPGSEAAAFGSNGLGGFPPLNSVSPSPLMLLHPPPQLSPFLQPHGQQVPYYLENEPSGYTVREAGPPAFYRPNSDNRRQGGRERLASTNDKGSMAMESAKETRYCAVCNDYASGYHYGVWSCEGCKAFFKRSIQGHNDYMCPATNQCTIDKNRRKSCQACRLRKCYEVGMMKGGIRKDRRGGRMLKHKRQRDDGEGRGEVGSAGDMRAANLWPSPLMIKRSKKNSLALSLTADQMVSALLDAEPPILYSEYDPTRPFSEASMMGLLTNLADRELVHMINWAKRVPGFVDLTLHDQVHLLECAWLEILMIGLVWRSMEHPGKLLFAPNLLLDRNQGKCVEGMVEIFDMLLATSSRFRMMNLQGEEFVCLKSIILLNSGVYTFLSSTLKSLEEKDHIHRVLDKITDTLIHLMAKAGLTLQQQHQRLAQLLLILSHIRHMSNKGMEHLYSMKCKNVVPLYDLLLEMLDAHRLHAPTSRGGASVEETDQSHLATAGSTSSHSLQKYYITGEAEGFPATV
Method in brief: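 Quantitative HTS confirmation: compounds titrated at 15 concentrations onto estrogen-deprived VM7Luc4E2 cells carrying a four-ERE luciferase construct, with ICI-182,780 present at 10.0nM final. Signal is luminescence after 22hr exposure.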

[13] = target: Thyrotropin receptor (Homo sapiens) (UniProt P16473); assay: qHTS assay to identify small molecule antagonists of the thyroid stimulating hormone receptor (TSHR) signaling pathway (AID 1259385; calls by dose curve; note: nearly all actives have a fitted effect of over 20% in size)
Chain of Thyrotropin receptor (Homo sapiens) (P16473 whole entry, looked up): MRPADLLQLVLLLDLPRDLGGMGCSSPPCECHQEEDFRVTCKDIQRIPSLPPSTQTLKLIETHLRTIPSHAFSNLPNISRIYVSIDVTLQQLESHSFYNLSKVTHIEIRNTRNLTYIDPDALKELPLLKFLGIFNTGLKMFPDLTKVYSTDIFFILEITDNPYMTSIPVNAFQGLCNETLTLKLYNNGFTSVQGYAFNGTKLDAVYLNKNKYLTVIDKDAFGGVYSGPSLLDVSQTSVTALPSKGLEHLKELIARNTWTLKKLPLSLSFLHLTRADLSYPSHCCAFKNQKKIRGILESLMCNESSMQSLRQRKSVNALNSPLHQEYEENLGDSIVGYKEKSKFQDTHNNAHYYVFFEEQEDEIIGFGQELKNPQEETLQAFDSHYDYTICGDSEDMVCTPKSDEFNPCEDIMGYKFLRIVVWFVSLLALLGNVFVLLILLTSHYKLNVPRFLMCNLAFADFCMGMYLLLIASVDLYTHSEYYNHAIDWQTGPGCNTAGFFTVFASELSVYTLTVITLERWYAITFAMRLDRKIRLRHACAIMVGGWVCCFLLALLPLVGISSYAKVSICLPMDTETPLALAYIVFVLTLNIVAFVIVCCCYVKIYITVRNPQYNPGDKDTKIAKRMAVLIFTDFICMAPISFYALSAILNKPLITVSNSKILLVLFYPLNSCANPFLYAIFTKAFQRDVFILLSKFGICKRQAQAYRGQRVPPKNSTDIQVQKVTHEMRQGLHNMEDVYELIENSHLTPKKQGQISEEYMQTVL
Method in brief: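 TSHR-HEK293 cells were plated and held 18 h at 37C/5% CO2, then given compound plus Ro20-1724 and stimulated with TSH at 1.5 ng/mL final. After 30 min at room temperature, cAMP was detected with cAMP-d2/anti-cAMP-cryptate (1 h) by fluorescence.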

[14] = qHTS assay to identify small molecule agonists of the estrogen receptor alpha (ER-alpha) signaling pathway in the presence of an antagonist - cell viability counter screen (AID 1259386);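 note: series mostly up to about 92 µM; cells exposed to compounds for 22 h at 37 °C before the viability read; nearly all actives have a fitted effect of over 30% in size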
Method in brief: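 The test measures whether compounds kill ER-alpha reporter cells (VM7Luc4E2) under antagonist co-treatment (ICI-182,780, 10.0nM). Fluorescence from CellTiter-Fluor is read after a 22hr exposure.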

[15] = target: Progesterone receptor (Homo sapiens) (UniProt P06401); assay: qHTS assay to identify small molecule agonists of the progesterone receptor (PR) signaling pathway (AID 1346784; calls by dose curve; note: nearly all actives have a fitted effect of over 30% in size)
Chain of Progesterone receptor (Homo sapiens) (P06401 whole entry, looked up): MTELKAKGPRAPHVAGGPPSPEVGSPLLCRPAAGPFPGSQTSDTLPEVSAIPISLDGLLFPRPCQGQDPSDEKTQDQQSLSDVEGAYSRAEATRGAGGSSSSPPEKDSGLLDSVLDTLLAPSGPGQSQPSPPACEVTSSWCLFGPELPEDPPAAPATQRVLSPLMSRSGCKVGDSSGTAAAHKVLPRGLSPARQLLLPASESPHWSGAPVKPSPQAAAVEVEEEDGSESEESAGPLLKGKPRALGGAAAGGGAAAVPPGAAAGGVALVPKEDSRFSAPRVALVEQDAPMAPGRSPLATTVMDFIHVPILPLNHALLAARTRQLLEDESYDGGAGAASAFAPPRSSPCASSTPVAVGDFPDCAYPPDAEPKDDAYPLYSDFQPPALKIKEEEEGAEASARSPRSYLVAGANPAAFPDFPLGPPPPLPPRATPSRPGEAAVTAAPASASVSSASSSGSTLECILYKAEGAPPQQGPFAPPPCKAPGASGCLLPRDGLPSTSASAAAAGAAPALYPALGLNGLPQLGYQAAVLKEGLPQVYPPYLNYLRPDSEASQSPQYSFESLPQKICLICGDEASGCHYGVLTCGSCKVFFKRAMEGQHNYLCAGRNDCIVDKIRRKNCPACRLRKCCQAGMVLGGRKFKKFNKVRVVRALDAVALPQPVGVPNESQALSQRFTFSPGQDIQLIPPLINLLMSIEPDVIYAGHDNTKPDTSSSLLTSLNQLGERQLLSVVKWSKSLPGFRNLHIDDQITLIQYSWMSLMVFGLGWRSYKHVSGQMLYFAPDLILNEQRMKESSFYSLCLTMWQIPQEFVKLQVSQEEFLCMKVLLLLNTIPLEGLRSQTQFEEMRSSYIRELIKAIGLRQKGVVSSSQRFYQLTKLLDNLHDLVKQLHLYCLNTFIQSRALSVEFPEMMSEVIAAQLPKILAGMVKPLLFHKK
Method in brief: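 Compounds were tested for PR agonism in HEK 293T cells bearing a beta-lactamase gene under UAS control. Treatment lasted 16 hr at 37C; signal came from fluorescence of a FRET substrate.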

[16] = target: Progesterone receptor (Homo sapiens) (UniProt P06401); assay: qHTS assay to identify small molecule antagonists of the progesterone receptor (PR) signaling pathway (AID 1346795; active = well fitted inhibition curve with a large enough effect in the signal ratio in the repeat runs, not every such curve was filed as active; the % refers to the signal ratio)
Method in brief: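 In HEK293T cells bearing the PR-UAS-bla reporter, compound effects on promegestone-driven (1 nM) beta-lactamase expression are assessed after 16 hr using a fluorescent FRET substrate incubated 2 hr at room temperature.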

[17] = qHTS assay to identify small molecule agonists of the progesterone receptor (PR) signaling pathway - cell viability counter screen (AID 1346799; calls by dose curve; note: nearly all actives have a fitted effect of over 45% in size)
Method in brief: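 Here, 3,000 PR-UAS-bla HEK293T cells per well were treated with compounds for 16 hr after a 6 hr preincubation at 37C and 5% CO2; cell viability is the CellTiter-Glo luminescence signal.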

[18] = qHTS assay to identify small molecule antagonists of the TGF-beta/Smad signaling pathway - cell viability counter screen (AID 1346824); note: nearly all actives have a fitted effect of over 50% in size
Method in brief: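 SBE-bla HEK 293T cells were plated overnight at 37 C, then given compounds in DMSO plus TGF-beta1 (added as 0.25 ng/mL solution) for 5 hr. After the bla read, CellTiter-Glo was added to the same wells and luminescence read after 30 min at room temperature.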

[19] = qHTS assay to identify small molecule antagonists of the progesterone receptor (PR) signaling pathway - cell viability counter screen (AID 1346798); note: series mostly up to about 92 µM; nearly all actives have a fitted effect of over 50% in size
Method in brief: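 Following a 4 hr attachment, PR-UAS-bla HEK293T cells in charcoal-stripped FBS medium were exposed to compounds with R5020 for 16 hr; CellTiter-Glo was added and luminescence read after 30 min at room temperature.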

[20] = qHTS assay to identify small molecule agonists or antagonists of the thyroid stimulating hormone receptor (TSHR) signaling pathway - wild type cell line counter screen (AID 1259384; calls by dose curve)
Method in brief: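 Wild-type HEK293 cells were plated 18 h at 37 C/5% CO2, pin-dosed with compound plus Ro20-1724 medium, held 30 min at room temperature, then given cAMP-d2 and anti-cAMP-cryptate; fluorescence was read after 1 h. Fifteen concentrations, triplicate.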
% is set by controls: 0 for no effect and ±100 for the full control effect.

CCO
inactive: outcome [1] | outcome [2] | outcome [3] | outcome [4] | Potency [5] | Potency [6] | Potency [7] | outcome [8] | outcome [9] | outcome [10] | outcome [11] | Potency [12] | outcome [13] | outcome [14] | Potency [15] | Potency [16] | outcome [17] | outcome [18]

O=C1c2ccccc2C(=O)c2cc(Cl)ccc21
inactive: activity change, negative = cytotoxicity [1] 6.08% [at 8.39 µM] | viability change, negative = cytotoxic [2] 3.28% [at 8.39 µM] | viability change, negative = cytotoxic [3] 1.09% [at 8.39 µM] | activity change [4] 1.3% [at 8.39 µM] | activity change, negative = inhibition [5] 20.2% [at 8.39 µM] | activation [6] 7.82% [at 8.39 µM] | activity, negative = inhibition [7] 3.18% [at 8.39 µM] | activity change, negative = cytotoxicity [8] 0.449% [at 8.39 µM] | activity change, negative = cytotoxicity [9] 1.14% [at 8.39 µM] | activity change, negative = cytotoxicity [11] 1.86% [at 8.39 µM] | activation [12] 1.09% [at 8.39 µM] | activity change, negative = inhibition [13] -1.43% [at 8.39 µM] | activity change, negative = cytotoxicity [14] 1.35% [at 8.39 µM] | activation [15] 2.34% [at 8.39 µM] | activity change, negative = inhibition [16] 1.29% [at 8.39 µM] | activity change, negative = cytotoxicity [17] 13.3% [at 8.39 µM] | viability change, negative = cytotoxic [18] -4.61% [at 6.97 µM]

NCC1(Cc2noc(=O)[nH]2)CCCCC1
inactive: outcome [1] | outcome [2] | outcome [3] | outcome [4] | Potency [5] | Potency [6] | Potency [7] | outcome [8] | outcome [9] | outcome [11] | Potency [12] | outcome [13] | Potency [15] | Potency [16] | outcome [19] | outcome [17] | outcome [18]

CN1CCOC(c2ccccc2)c2ccccc2C1 (stereo not given)
inactive: outcome [1] | outcome [2] | outcome [3] | outcome [4] | Potency [5] | Potency [6] | Potency [7] | outcome [8] | outcome [9] | outcome [11] | outcome [13] | outcome [14] | Potency [15] | Potency [16] | outcome [19] | outcome [17] | outcome [18]

CC(C)C[C@@H]1[C@H](c2ccccc2)OC(=O)N1CCCN1CCCCCC1
inactive: outcome [1] | outcome [2] | outcome [3] | outcome [4] | Potency [5] | Potency [6] | Potency [7] | outcome [8] | outcome [9] | outcome [10] | outcome [11] | Potency [12] | outcome [13] | outcome [14] | Potency [15] | Potency [16] | outcome [18]

CCC[C@@H]1C[C@@H](C(=O)N[C@@H]([C@H]2O[C@H](SC)[C@H](O)[C@@H](O)[C@H]2O)[C@@H](C)O)N(C)C1
inactive: outcome [1] | outcome [2] | outcome [3] | outcome [4] | Potency [5] | Potency [6] | Potency [7] | outcome [8] | outcome [9] | Potency [12] | outcome [20] | outcome [13] | outcome [14] | outcome [19] | outcome [18]

CC(C)NC(=O)c1ccc(C=O)cc1
inactive: outcome [1] | outcome [2] | outcome [3] | outcome [4] | Potency [5] | Potency [6] | Potency [7] | outcome [8] | outcome [9] | outcome [10] | outcome [11] | outcome [20] | outcome [13] | Potency [15] | Potency [16] | outcome [19] | outcome [17] | outcome [18]

CC(=O)c1cc(C)oc1C
inactive: outcome [1] | outcome [2] | outcome [3] | outcome [4] | Potency [5] | Potency [6] | Potency [7] | outcome [8] | outcome [9] | outcome [10] | outcome [14] | Potency [15] | Potency [16] | outcome [19] | outcome [17] | outcome [18]

Cc1ccc(C(=O)O)cc1[N+](=O)[O-]
inactive: outcome [1] | outcome [2] | outcome [3] | outcome [4] | Potency [5] | Potency [6] | Potency [7] | outcome [8] | outcome [9] | outcome [10] | outcome [11] | Potency [12] | outcome [20] | outcome [13] | outcome [14] | Potency [15] | Potency [16] | outcome [19] | outcome [17] | outcome [18]
